Compound activity from PubChem BioAssay.
Rows were chosen to be rich in hits. Some 22% of all compounds tested hit in one or more screens of this group.
CHX counter: affects cycloheximide protein synthesis inhibition readout, counter-screen; cell reporter, cycloheximide protein synthesis inhibition counterscreen; 300,000 tested, 12% active; max response, %; in the data active = max response mostly above about 13%, no sharp cut-off; inactive = mostly below about 14%; note: read at 38.3 µM for the half of the compounds with a filed dose; 0% is about no effect
Pf growth 96h: inhibits malaria parasite growth, 96 h | Potency, µM (series often up to 28.7 µM), for the others: at the top dose activity change, negative = inhibition, most hits filed as inhibitors | 320,000 tested, 6.9% active | P. falciparum luciferase reporter growth, 96 h; note: potency is the fitted concentration of half-maximal effect; % is set by controls: 0 for no effect and ±100 for the full control effect
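Compounds incubated with erythrocytes infected by luciferase-expressing P. falciparum (2% hematocrit, 0.05% parasitemia final) for 96 hours, 37 C in 5% CO2. Growth inhibition scored as decreased luciferase luminescence.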
Shiga toxin inh: Shiga toxin inhibition; Vero cells, Shiga toxin protein synthesis inhibition reporter; inhibition, % at 38.7 µM; 290,000 tested, 9.2% active; in the data active = inhibition mostly above about 28%, no sharp cut-off; inactive = mostly below about 43%; note: 0% is about no effect
Pf growth 48h: inhibits P. falciparum growth in the first generation, 48 h; 310,000 tested, 5.9% active; AID 504832; P. falciparum luciferase growth in erythrocytes, 48 h; Potency, µM (doses to about 28.7 µM), without a hit: top-dose activity change, negative = inhibition, usual class: inhibitors; note: potency is the fitted concentration of half-maximal effect; % is set by controls: 0 for no effect and ±100 for the full control effect
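In quantitative HTS format, infected erythrocytes bearing luciferase-reporter parasites were treated for a single generation at 37 C. Luminescence after adding detection reagent served as the growth measure.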
LmPK inhibitor: LmPK (Leishmania mexicana) enzyme inhibition; Q27686; purified LmPK, Kinase-Glo ATP luminescence, 1 h; Potency, µM (top dose mostly 57.5 µM), for inactives: at the highest dose activity change, negative = inhibition, usual class: inhibitors; 290,000 tested, 0.37% active; note: potency is the fitted concentration of half-maximal effect; % is set by controls: 0 for no effect and ±100 for the full control effect
Target sequence (Q27686 whole entry, looked up): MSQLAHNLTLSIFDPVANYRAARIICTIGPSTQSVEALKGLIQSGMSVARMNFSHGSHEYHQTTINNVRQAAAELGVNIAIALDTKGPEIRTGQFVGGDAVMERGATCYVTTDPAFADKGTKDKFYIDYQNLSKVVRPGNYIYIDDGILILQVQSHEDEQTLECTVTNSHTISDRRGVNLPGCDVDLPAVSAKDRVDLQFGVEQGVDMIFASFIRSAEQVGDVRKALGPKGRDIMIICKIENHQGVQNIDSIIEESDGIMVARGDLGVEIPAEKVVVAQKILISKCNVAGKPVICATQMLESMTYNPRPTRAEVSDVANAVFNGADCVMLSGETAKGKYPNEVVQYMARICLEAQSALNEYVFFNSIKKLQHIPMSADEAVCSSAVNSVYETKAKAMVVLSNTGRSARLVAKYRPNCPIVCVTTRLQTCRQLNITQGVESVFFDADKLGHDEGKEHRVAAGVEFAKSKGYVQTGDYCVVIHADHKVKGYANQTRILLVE
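Kinase-Glo luminescence read after 1 h RT reaction of 0.1 nM LmPK with 0.5 mM PEP and 0.1 mM ADP. Activity scaled between uninhibited and enzyme-free controls.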
* = called active by the depositor; [ ] = remark or other dose. Unless noted, calls come from the whole dose curve; as a rule, active = well fitted inhibition curve with a large enough effect; inconclusive = small, poorly fitted or top-dose-only effect, or another doubt; inactive = no such curve, though single readings can be large or run the other way.

N#CC(=C1Nc2ccccc2N1)S(=O)(=O)c1ccccc1 was read as CHX counter 5.7, Pf growth 96h 1.6%, Shiga toxin inh -6.9, Pf growth 48h -2.7% and LmPK inhibitor -1.1%.
For Cc1cccc(OCC(=O)Nc2ccc3c(c2)nc(CCN2CCCCC2)n3C)c1 the results were CHX counter -1.9, Pf growth 96h inconclusive, Shiga toxin inh -6.9, Pf growth 48h inconclusive and LmPK inhibitor -6.2%.
For CS(=O)(=O)N(CC(=O)N1CCOCC1)c1cc(Cl)ccc1Cl the results were CHX counter -1.6, Pf growth 96h inconclusive, Shiga toxin inh -4.4, Pf growth 48h 4.0% and LmPK inhibitor -4.8%.
For O=C(/C=C/c1ccc(F)cc1)N1CC[C@@]2(O)CCCC[C@H]2C1 the results were CHX counter -4.1, Pf growth 96h inconclusive, Shiga toxin inh 2.5, Pf growth 48h -12.0% and LmPK inhibitor 2.8%.
COc1ccccc1-c1nc(-c2ccccn2)no1 was read as CHX counter 14.4, Pf growth 96h 3.3%, Shiga toxin inh -5.1 and LmPK inhibitor 4.47µM*.
`COc1cc2c(cc1OC)C1O[C@](c3ccsc3)(C2)Oc2c1c(=O)oc1ccc(F)cc21` gave CHX counter 15.5*, Pf growth 96h inconclusive, Shiga toxin inh inactive, Pf growth 48h 1.51µM* and LmPK inhibitor -7.6%[11.5 µM].
`CCOC(=O)c1c(C)nc2sccn12` gave CHX counter -5.9, Pf growth 96h -23.5%, Shiga toxin inh -8.9, Pf growth 48h 12.5% and LmPK inhibitor -2.0%.
`CCNC(=O)C(=O)N/N=C/c1cc([N+](=O)[O-])ccc1O` gave CHX counter 9.6, Pf growth 96h 10.4µM*, Shiga toxin inh -14.3, Pf growth 48h inconclusive and LmPK inhibitor -4.2%.
For O=C(N/N=C/c1ccc(O)cc1O)NC12CC3CC(CC(C3)C1)C2 the results were CHX counter 23.7*, Pf growth 96h -28.4%, Shiga toxin inh 33.0*, Pf growth 48h inconclusive and LmPK inhibitor 0.8%.
For COC(=O)/C(C#N)=C/c1ccc(OC(=O)c2ccccn2)cc1 the results were CHX counter 13.4, Pf growth 96h 53.5%, Shiga toxin inh 16.7, Pf growth 48h 9.4% and LmPK inhibitor -0.8%.
For CCOC(=O)c1c(N/N=C/c2ccncc2)n[nH]c1C the results were CHX counter 25.2, Pf growth 96h 57.6%, Shiga toxin inh 49.9*, Pf growth 48h 72.3% and LmPK inhibitor -15.5%.
Screening Cc1cccn2c(=O)c3cc(C(=O)NCC4CCCO4)c(=N)n(CCN4CCOCC4)c3nc12 (stereo not given) returned CHX counter -3.3, Pf growth 96h -92.3%, Shiga toxin inh -4.4 and LmPK inhibitor -0.4%.
For COc1cccc(C(=O)NC(Cc2ccccc2)c2ccc3c(c2)OCCCO3)c1 (stereo not given) the results were CHX counter 1.6, Pf growth 96h 3.29µM*, Shiga toxin inh -2.7 and LmPK inhibitor -1.4%.
Screening CCOC(=O)Cc1csc(NC(=O)Nc2cccs2)n1 returned CHX counter 37.3*, Pf growth 96h 86.1%, Shiga toxin inh 48.4*, Pf growth 48h 18.9% and LmPK inhibitor 3.1%.
`O=C(CCn1c(=O)sc2ccccc21)NCc1ccc2c(c1)OCO2` gave CHX counter 12.0*, Pf growth 96h 8.1%, Shiga toxin inh 6.4, Pf growth 48h 105.8% and LmPK inhibitor 1.7%.
`COc1ccc(NC(=O)CSc2nc3ccccc3c(=O)n2CCCC(=O)NCC2CCCO2)c(OC)c1` (stereo not given) gave CHX counter -2.4, Pf growth 96h -18.4%, Shiga toxin inh 20.7, Pf growth 48h inconclusive and LmPK inhibitor -0.8%.
CC(=O)CC(=O)Nc1ccc(Cl)cn1 was read as CHX counter -3.6, Pf growth 96h inconclusive, Shiga toxin inh -8.6, Pf growth 48h 34.7% and LmPK inhibitor 1.1%.
COc1cc2c(cc1OC)C(c1ccccc1)CN(C)CC2 (stereo not given) was read as Pf growth 96h 15.1µM* and Pf growth 48h inconclusive.
O=[N+]([O-])c1cccc(/C=C/c2nc[nH]c2[N+](=O)[O-])c1 was read as CHX counter -2.9, Pf growth 96h 1.47µM*, Shiga toxin inh -1.3, Pf growth 48h inconclusive and LmPK inhibitor -0.4%.
